About 8,600 (12%) of roughly 69,000 compounds showed an effect of 50% or more. The sample holds strong results, similar compounds and a random draw of the others, so the mix is not that of the screen.

The test system of this experiment is Plasmodium berghei. As to the kind of experiment: Screen against P. berghei liver stage (PbLuc), transformed with Luciferase, at 10uM. It counts as functional, HepG2. The note with it: tested at 10 uM.
Turning to `COCCN1C[C@H](NC(=O)CCC(F)(F)F)[C@@H](C(C)C)C1`, the INHIBITION was 30.9%. In the case of `N#Cc1cccc(CN2CCN(Cc3cscn3)CC2)c1` it was 66.4%; in that of `CC(=O)NC1CCN(c2nc(N)nc3c2CCCC3)C1` (stereo unspecified), 46.6%. The same measure for `Cn1cc(C[C@H]2[C@H](O)CCN2Cc2ccc(F)cc2)cn1`: 57.9%; for `O=C(NCC1CCCO1)c1nc2c(s1)CCCN2CC1CC1` (stereo unspecified): -14.2%; for `CCS(=O)(=O)N1CCC(Nc2c(Cl)cccc2C#N)CC1`: 29.4%. Turning to `CC(=O)NCC1CCC2(CCN(c3nccc(C4CCCC4)n3)CC2)O1` (stereo unspecified), the INHIBITION is listed as 42.1%.

For the compound `Cc1cc(=O)n2nc(-c3cccs3)nc2n1CC(=O)NC(C)C`, the INHIBITION turned out to be 67.3%. The same measure for `c1cc(CNCC2OCCc3cn(CC4CCOCC4)nc32)ccn1` (stereo unspecified): 19.9%; for `COC[C@@H]1CN(C)C(=O)[C@@H]2CCN(Cc3ccco3)CC[C@H]12`: 54.1%; for `O=C1OCCC1N1CCN(c2ccc(O)cc2)CC1` (stereo unspecified): 43.1%. The same measure for `Cc1nnc(C(C)Nc2cccc(COCCc3ccccc3)c2)o1` (stereo unspecified): 19.7%; for `COCCN1CCC2(CC1)CN(CCn1cccn1)C(=O)CO2`: 23.3%; for `Cc1cc(CN2CCC3(CC2)COC(COc2ccccn2)C3)no1` (stereo unspecified): -19.8%.

For the compound `Cc1ccc(-c2n[nH]cc2CNCCn2cccn2)o1`, the INHIBITION is on record as 77.6%. In the case of `Cc1cnc(CNc2ccccc2CN(C)C(=O)c2cccs2)o1` it was 55.6%. In the case of `c1cc(CN2CCC3(CC2)COC(COCC2CC2)C3)co1` (stereo unspecified) it was -17.1%; in that of `COCCc1noc(C2CCCN(c3nc(N)nc4c3CCCC4)C2)n1` (stereo unspecified), 65.2%. As for `CCN(CCOC)C(=O)c1cc(COc2ccc3c(c2)CCCC3)on1`, the INHIBITION is 25.1%. The same measure for `Cc1cccc(CN2Cc3ncn(C)c3C(COCC(=O)N(C)C)C2)n1` (stereo unspecified): -10.3%; for `O=C(CC1CN(Cc2ccccc2)CCO1)NCCN1CCOCC1` (stereo unspecified): 56.5%; for `NC(=O)N1CCC(NCc2cc(Br)ccc2Cl)CC1`: 34.7%. The same measure for `CN(C)CCN1CCCC12CCN(C(=O)c1cccn1C)CC2`: 20.5%; for `O=C(O)C1(Cc2cc(-c3ccccc3F)no2)CCOCC1`: 21.9%; for `CC(=O)N1CCC(Cc2cnc(-c3c(C)n[nH]c3C)cn2)CC1`: 1.5%. For `Cc1ccc(C(=O)N2C[C@@H](OCC3CCOCC3)[C@H]3OCCC[C@H]32)o1`, the INHIBITION was 41.5%. With `COC(=O)CNc1ccc(-c2nc(Cc3ccc(OC)cc3)no2)cn1`, the INHIBITION is 26.6%. In the case of `Cc1c(C(=O)N2CCN(C)[C@@H]3CS(=O)(=O)C[C@@H]32)[nH]c2ccc(F)cc12` it was 43%; in that of `O=C1C[C@H]2[C@@H](CCN2C(=O)Cc2cccs2)N1Cc1cccnc1`, 24.9%; in that of `COCC1CC2(CCN(c3ccccn3)CC2)CN1C(C)C` (stereo unspecified), 64.7%.

Regarding `CS(=O)(=O)c1ccc(Cl)c(C(=O)NCCC2=CCCCC2)c1`, the INHIBITION came out at -19.2%. The same measure for `Cc1cc(C(=O)N[C@H]2CN(CCC(N)=O)C[C@@H]2C2CC2)sc1C`: 50.5%; for `O=C1[C@@H]2CC[C@@H](CN(Cc3ccccc3OC(F)F)C2)N1CC1CC1`: 18.5%; for `CCc1c(O)nc2nc(N3CCOCC3)nn2c1C`: 11%. The same measure for `COCCN1CCN(Cc2c(C)noc2C)Cc2cccnc21`: 36.9%; for `CO[C@@H]1CCN(Cc2ccoc2)C[C@@H]1Cc1ccccc1`: 51.4%; for `COc1ccccc1OCCNc1snc(Cl)c1C#N`: 68.1%. The same measure for `Cc1nc(COc2ccc(CNCC3CN(C)CCO3)cc2)cs1` (stereo unspecified): 32.4%; for `c1ccc(CN2CCc3nnc(COc4ccccn4)n3CC2)nc1`: 21.5%.

As for `O=C(C1CC=CC1)N1CCc2c(COCc3ccncc3)cncc2C1`, the INHIBITION is 6.8%.

With `CC(C(=O)NCc1ccc(N2CCCCC2)nc1)S(C)(=O)=O` (stereo unspecified), the INHIBITION is given as 9.54%. The same measure for `O=c1c(NCCNCCO)c(N2CCN(Cc3ccccc3)CC2)c1=O`: 28.3%; for `Fc1cccc(CN2CCOC3(COCCN(CC4CC4)C3)C2)c1` (stereo unspecified): 81%. For `Cc1ccc(C(=O)NCc2ccnc(N(C)C)c2)c(C)c1`, the INHIBITION turned out to be -29.1%. As to `c1cncc(-c2ccc3c(c2)CCC32CCN(Cc3ccco3)CC2)c1`, the INHIBITION was 26.5%. The same measure for `CCC(=O)N1CCCC(c2nc(N(C)C)ncc2-c2ccc(F)cc2)C1` (stereo unspecified): 73.1%.

With `CC(C)CCN(C)C(=O)c1nc(S(C)(=O)=O)n2ccccc12`, the INHIBITION was 46.5%. The same measure for `Fc1ccc(-c2nc(CN3CCCC3Cn3cncn3)co2)cc1` (stereo unspecified): 4.71%; for `Cn1ccnc1CN1CCN(Cc2ccc(C#N)cc2F)CC1`: 15.15%. Consider `NC(=O)C1CN(c2ccc3cc(Br)ccc3n2)CCO1` (stereo unspecified), for which the INHIBITION was determined as 37.1%. The same measure for `O=C(c1ccncc1F)N1CCc2ncnc(C3CC3)c2CC1`: -2.72%; for `CCc1nccn1C1CCCN(C(=O)c2ccn(-c3ccccc3)n2)C1` (stereo unspecified): 52.2%; for `CC(=O)N1N=C(c2ccco2)OC1C(=O)NCCc1ccc(F)cc1` (stereo unspecified): -50.8%. Regarding `CCn1ccnc1CN1CCCN(C(=O)c2cnn(C)c2)CC1`, the INHIBITION turned out to be -21.21%.

`CCS(=O)(=O)c1ccccc1N1CCC(NC(=O)NC2CCCC2)CC1`: the INHIBITION was -28.9%. In the case of `CN(C(=O)c1cn(C)cn1)[C@@H]1CCC[C@@H](Oc2ccccc2)[C@@H]1O` it was 60.5%; in that of `CN(CC(N)=O)CC(=O)N1CC=C(c2ccccc2)CC1`, -46.4%; in that of `CNc1cc(C(=O)NCCC2=CSC3=NCCCN23)ccn1`, 50.3%. In the case of `O=C1CCCC2=C1C(c1ccco1)C1C(=O)NN=C1N2` (stereo unspecified), the INHIBITION came out at 36.3%. For `Cc1cc(-c2cc(N)c(=O)n(CC(=O)NC3CCCC3)n2)c(C)o1`, the INHIBITION was 18.27%. As for `O=C(NC1CC1)c1cc(C2CCCN(Cc3ccccn3)C2)no1` (stereo unspecified), the INHIBITION was -8.12%.

In the case of `Cc1ccccc1C(=O)N1CCCn2nnc(Cn3cccn3)c2C1`, the INHIBITION is given as -16.9%.

Take `O=C([C@H]1C[C@@H]2[C@@H](C1)OCCN2CC1CC1)N1CCCC1`: the INHIBITION is 5.36%. In the case of `Cn1nccc1C(=O)N1C[C@@H]2CN(S(C)(=O)=O)CCO[C@@H]2C1` it was 40.5%; in that of `c1ccc(OCCN2CCN(c3ncnc4[nH]ccc34)CC2)cc1`, 35.1%. As for `Cc1ccc(C(=O)Nc2ccc(N(C)C)nc2)n1C`, the INHIBITION turned out to be -130%. The same measure for `CC(C)Nc1nc2c(cc1C(=O)O)CCN(Cc1ccsc1)CC2`: 21.4%.

For the compound `Cc1ccsc1C(=O)N1Cc2ccccc2C2(CCN(C)CC2)C1`, the INHIBITION worked out at 53.5%. `CN1CCN(C(=O)Cc2ccsc2)Cc2cccnc21`: the INHIBITION is listed as 64.9%. Turning to `CC(OCC1CC1)C(=O)NCc1ccc(Cn2ccnc2)cc1` (stereo unspecified), the INHIBITION amounted to 30.1%.

For the compound `O=C(Cc1ccccc1)N1CCC2(CC1)COCCN2CC1CC1`, the INHIBITION is recorded as 6.6%. In the case of `Cc1nn(C)c(C)c1NC(=O)CCn1ncc2ccccc21` it was 35.8%; in that of `Cc1ncc(CNC2CCc3nc(C(C)C)nn3C2)s1` (stereo unspecified), 24.7%. The same measure for `O=C1C(NCc2ccc3c(c2)CCO3)CCN1Cc1ccccc1` (stereo unspecified): 6.88%; for `Cc1cc(NC(C)c2n[nH]c(C)n2)n2nc(C)c(C)c2n1` (stereo unspecified): 18.4%. In the case of `O=C(c1cccc2c1OCO2)N1CCCC(n2cccn2)C1` (stereo unspecified) it was 28.5%; in that of `Cc1nc(C2CCCN2Cc2ccc(S(=O)(=O)N(C)C)o2)no1` (stereo unspecified), 22.3%; in that of `COc1ccc(-c2nc(CN3CCN(CCO)CC3)co2)cc1`, 59.7%.

As for `CCCC1COCCN1Cc1ccc(C(=O)O)cc1` (stereo unspecified), the INHIBITION is on record as 19.8%. The same measure for `O=C(c1ccc2nccn2c1)N1CCCC1c1noc(C2CC2)n1` (stereo unspecified): 52.3%; for `CCn1nc(C)c(C(=O)N2C[C@@H](CN(C)CCOC)[C@@H](CO)C2)c1C`: 20%; for `COc1cccc(-n2nnc(C(=O)N3CCCC(C)C3)c2C)c1` (stereo unspecified): -60.35%. In the case of `C=C(C)COc1cccc(C(=O)N2CCC3(CCOCC3)CC2)c1` it was 52.6%; in that of `COCC(=O)N[C@@H]1CN(Cc2c[nH]nc2-c2cccs2)C[C@H]1O`, 6.54%; in that of `Cc1nn(C)c(N2CCOCC2)c1CNC1CCc2cc(F)ccc21` (stereo unspecified), 6%. In the case of `O=C(C1CCC1)N1CC[C@H](O)[C@@H]1Cc1cccnc1` it was 32.1%; in that of `Cn1ccnc1CN1CCCN(C(=O)COCC2CC2)CC1`, 13.3%; in that of `CC(=O)N(C)CCCc1cc(-c2ccccc2)no1`, 24.75%. For the compound `C=C(C)CN1CCC(n2cc(C3CCCC3)nn2)CC1`, the INHIBITION was 46.4%. The same measure for `COc1ccc(C)cc1NC(=O)Nc1cnc(N2CCCC2)nc1`: 45.5%. On to `Cc1cc2c(=O)n3c(nc2s1)CCN(Cc1cnn(C)c1C)CC3`, for which the INHIBITION is reported as 24.5%. On to `CCn1cc2c(n1)CN(S(=O)(=O)c1cccnc1)CC2COC` (stereo unspecified), for which the INHIBITION is recorded as 8.85%. On to `COCCn1cnc2ccc(NC(=O)C(C)C)cc2c1=O`, for which the INHIBITION was 39.2%. On to `c1ccc(-c2nc(CCNCc3ccccn3)co2)cc1`, for which the INHIBITION is on record as 34.4%. The same measure for `Cc1csc(CN2CCn3c(COc4cccnc4)cnc3C2C)n1` (stereo unspecified): 31.2%; for `CCC/C=C/c1ccc(CN2CCN(C)CC2)cn1`: -13.2%. In the case of `COc1cc(Br)c(CNC2CCCNC2=O)cc1OC` (stereo unspecified) it was 36.5%. In the case of `CCOCC(=O)N1CC[C@H]2O[C@@H](C)C[C@H]2C1` it was 5.44%. In the case of `CNC(=O)CC1CC2(CCN(Cc3nccs3)CC2)c2ccccc21` (stereo unspecified), the INHIBITION turned out to be -0.113%.

For the compound `COc1cnc(C2(O)CCN(C(=O)c3ccccn3)CC2)c(OC)n1`, the INHIBITION was 57.5%. As to `CN(C(=O)c1ccn(C)n1)[C@@H]1CCC[C@@H](Oc2ccccc2)[C@@H]1O`, the INHIBITION came to 35.2%.

`O=C(O)[C@]12CCCN(Cc3ccccc3)C[C@H]1CN(c1ncccn1)C2`: the INHIBITION is reported as 2.01%. With `CC(C)N1CCn2c(COCC3CCOCC3)cnc2C1C` (stereo unspecified), the INHIBITION is reported as 39.4%. On to `Cc1cccc(CN2CCC3(CCC(CC(=O)N(C)C)CC3)CC2)n1`, for which the INHIBITION is 23.1%. `COc1cccc(CNC(C)c2ccc(-n3ccnc3)cc2)c1OC` (stereo unspecified): the INHIBITION is 35%. Consider `CC(C)Cc1nnc(NCc2ccsc2)o1`, for which the INHIBITION was -54.5%.

As for `CC1CCCCN1c1nc2c(c(=O)[nH]1)CCN(Cc1ccccc1F)C2` (stereo unspecified), the INHIBITION was 72.3%.

Turning to `CN(CCn1ccnc1-c1ccccn1)S(C)(=O)=O`, the INHIBITION was -36%. Regarding `CN(C)CC1(O)CCN(C(=O)c2ccc(-n3cccn3)cc2Cl)C1` (stereo unspecified), the INHIBITION is on record as 36.6%. The same measure for `Cc1cnn(CCNCC(=O)NCCOc2ccccc2)c1`: 57.2%; for `CCc1ccc(C(=O)N2CC[C@](C)(O)C(C)(C)C2)[nH]1`: -10.6%.
